Results as given in PubChem BioAssay.
The source made the active and inactive calls.

Legend:
[1] = optical density shifts of acrAB sulA E. coli – strain DRC41, OD650, 48 h, E. coli filamentation inducer project, primary screen (AID 1152); details: higher = more signal, called active from +8 up or from −8 down;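 further: E. coli MC1000 strain DRC41 lacking acrAB efflux pump and sulA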
[2] = probe aLefty1 binding on compound microarray – biochemical, small-molecule microarray, 635/667 nm fluorescence, primary screen (AID 1153); details: higher = more signal;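 further: score merges spot fluorescence with signal-to-noise ratio from the scanned slide images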
[3] = plasmodial surface anion channel blockers, osmotic lysis – cell-based, P. falciparum Indochina, OD700, 1 h, primary screen (AID 1154); details: P. falciparum Indochina infected RBC osmotic lysis, higher = more signal, called active from +8 up or from −8 down
[4] = plasmodial surface anion channel blockers, osmotic lysis – cell-based, P. falciparum Indochina, OD700, 2 h, primary screen (AID 1155);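 further: lysis reports solute entry through the parasite surface anion channel PSAC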; details: P. falciparum Indochina infected erythrocytes, higher = more signal, called active from +8 up or from −8 down
[5] = changes in parasitized red cell lysis, either direction – P. falciparum Indochina, OD700, 3 h, PSAC antagonist project, primary screen (AID 1156); details: P. falciparum-infected erythrocytes, osmotic lysis, higher = more signal, called active from +8 up or from −8 down
[6] = plasmodial surface anion channel blockers, osmotic lysis – cell-based, P. falciparum Indochina, OD700, 18 h, primary screen (AID 1157); details: P. falciparum Indochina infected erythrocytes, osmotic lysis OD700, 18 h; higher = more signal, called active from +8 up or from −8 down
[7] = S6 kinase pathway phospho-S6 level changes – cell-based, A549, cytoblot, luminescence, serum-stimulated, primary screen (AID 1158); details: 5 h, higher = more signal;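 further: serum-stimulated A549 lung adenocarcinoma cells; signal is phosphorylated S6 detected by cytoblot immunostaining with HRP secondary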
[8] = biological target: NADPH oxidase 2 (Homo sapiens) (UniProt P04839); assay: compounds shifting NOX2 Amplex Red fluorescence – cell-based, HEK293-NOX2, PMA-stimulated, NOX inhibitor project, primary screen (AID 1159); details: 45 min, higher = more signal, called active from +8 up or from −8 down; further: test concentration not given here
Chain of NADPH oxidase 2 (Homo sapiens) (P04839 whole entry, looked up): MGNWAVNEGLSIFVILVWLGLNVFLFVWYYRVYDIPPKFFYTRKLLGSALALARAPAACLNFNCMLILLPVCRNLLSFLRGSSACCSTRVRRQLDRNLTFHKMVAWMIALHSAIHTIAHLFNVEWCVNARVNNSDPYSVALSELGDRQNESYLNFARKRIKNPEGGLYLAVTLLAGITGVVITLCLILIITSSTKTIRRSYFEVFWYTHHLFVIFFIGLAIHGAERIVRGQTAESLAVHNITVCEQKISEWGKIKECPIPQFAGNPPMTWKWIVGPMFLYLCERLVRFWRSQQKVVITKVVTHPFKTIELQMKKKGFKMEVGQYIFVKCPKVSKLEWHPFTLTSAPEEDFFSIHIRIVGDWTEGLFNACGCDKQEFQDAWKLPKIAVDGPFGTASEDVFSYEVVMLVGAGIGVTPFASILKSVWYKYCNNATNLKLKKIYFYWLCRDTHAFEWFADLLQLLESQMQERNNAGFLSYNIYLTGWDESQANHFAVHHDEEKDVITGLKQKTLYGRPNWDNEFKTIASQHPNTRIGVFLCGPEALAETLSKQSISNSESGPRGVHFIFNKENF

[9] = biological target: NADPH oxidase 4 (Homo sapiens) (UniProt Q9NPH5); assay: compounds shifting NOX4 Amplex Red fluorescence – cell-based, HEK293-NOX4, tetracycline-induced, NOX inhibitor project, primary screen (AID 1160); details: HEK293-NOX4, Amplex Red H2O2 fluorescence, 45 min; higher = more signal, called active from +8 up or from −8 down
Chain of NADPH oxidase 4 (Homo sapiens) (Q9NPH5 whole entry, looked up): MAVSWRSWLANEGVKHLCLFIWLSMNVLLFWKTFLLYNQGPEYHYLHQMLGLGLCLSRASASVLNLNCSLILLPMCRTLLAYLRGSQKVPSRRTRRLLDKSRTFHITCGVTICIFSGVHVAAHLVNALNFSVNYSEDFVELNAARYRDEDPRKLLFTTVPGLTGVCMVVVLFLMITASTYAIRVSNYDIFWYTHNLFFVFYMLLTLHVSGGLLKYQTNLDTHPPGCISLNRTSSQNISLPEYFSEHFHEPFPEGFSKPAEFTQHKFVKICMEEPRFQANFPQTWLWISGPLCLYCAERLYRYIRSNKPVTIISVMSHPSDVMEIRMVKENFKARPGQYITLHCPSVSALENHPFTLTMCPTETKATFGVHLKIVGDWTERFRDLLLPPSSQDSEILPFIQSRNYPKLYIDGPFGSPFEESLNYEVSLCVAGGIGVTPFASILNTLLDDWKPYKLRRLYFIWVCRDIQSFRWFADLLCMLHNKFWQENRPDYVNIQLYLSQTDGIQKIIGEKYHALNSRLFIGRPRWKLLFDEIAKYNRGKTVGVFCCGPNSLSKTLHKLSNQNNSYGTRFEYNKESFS

[10] = biological target: NADPH oxidase 5 (Homo sapiens) (UniProt Q96PH1); assay: compounds shifting NOX5 Amplex Red fluorescence – cell-based, HEK293-NOX5, NOX inhibitor project, primary screen (AID 1161); details: HEK293-NOX5, ionomycin, 45 min, higher = more signal
Chain of NADPH oxidase 5 (Homo sapiens) (Q96PH1 whole entry, looked up): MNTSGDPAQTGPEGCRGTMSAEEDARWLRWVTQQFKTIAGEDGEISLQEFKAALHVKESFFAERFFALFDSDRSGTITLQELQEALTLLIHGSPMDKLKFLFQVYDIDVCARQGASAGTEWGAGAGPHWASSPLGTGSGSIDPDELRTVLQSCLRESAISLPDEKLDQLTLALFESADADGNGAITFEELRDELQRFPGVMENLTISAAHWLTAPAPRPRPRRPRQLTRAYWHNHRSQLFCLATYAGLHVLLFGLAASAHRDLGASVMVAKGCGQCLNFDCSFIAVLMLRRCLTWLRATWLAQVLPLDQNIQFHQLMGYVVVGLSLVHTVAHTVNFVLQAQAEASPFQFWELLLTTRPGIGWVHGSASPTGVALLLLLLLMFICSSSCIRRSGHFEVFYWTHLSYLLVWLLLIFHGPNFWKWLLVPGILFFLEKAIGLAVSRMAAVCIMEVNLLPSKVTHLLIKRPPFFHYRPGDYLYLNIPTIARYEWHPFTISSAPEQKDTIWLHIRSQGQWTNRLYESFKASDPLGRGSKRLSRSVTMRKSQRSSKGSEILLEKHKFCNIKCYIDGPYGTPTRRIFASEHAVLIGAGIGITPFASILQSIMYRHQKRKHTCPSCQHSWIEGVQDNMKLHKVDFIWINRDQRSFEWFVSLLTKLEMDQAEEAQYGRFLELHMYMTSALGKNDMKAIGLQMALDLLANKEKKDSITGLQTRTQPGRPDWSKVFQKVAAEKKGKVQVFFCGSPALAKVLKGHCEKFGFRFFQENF

| Compound | z-score [1] | composite z-score [2] | z-score [3] | z-score [4] | z-score [5] | z-score [6] | z-score [7] | z-score [8] | z-score [9] | z-score [10] |
| --- | --- | --- | --- | --- | --- | --- | --- | --- | --- | --- |
| COC(=O)C1=CC(CCCO)=CC(c2ccc(CN3CCCC3)cc2)N(Cc2cccc(OC(F)(F)F)c2)C=C1C(=O)OC (stereo not given) | -0.418 (inactive) | 0.241 | 0.119 (inactive) | -0.984 (inactive) | 0.456 (inactive) | -2.27 (inactive) | 1.38 | 0.439 (inactive) | -0.351 (inactive) | 0.628 |
| C=CC[C@@]1(C(=O)NCCCOC)N=C(c2ccc(OCCCO)cc2)O[C@@H]1c1ccccc1 | 1.3 (inactive) | 0.611 | 21.7 (active) | 7.55 (inactive) | 1.32 (inactive) | 0.406 (inactive) | 1.54 | -0.393 (inactive) | 0.523 (inactive) | 0.754 |
| [N-]=[N+]=Nc1ccccc1[C@@H]1OC(c2ccc(OCCCO)cc2)=N[C@]1(Cc1ccccc1)C(=O)N1CCCCC1 | 0.227 (inactive) | 0.282 | 32.6 (active) | 32.7 (active) | 3.01 (inactive) | 4 (inactive) | 0.328 | -1.43 (inactive) | -0.743 (inactive) | -1.77 |
| Cc1ccc(S[C@]2(C(=O)NC(C)C)CC(=O)N(Cc3cc(C(F)(F)F)cc(C(F)(F)F)c3)[C@@H]2c2ccc(CO)cc2)cc1 | -0.16 (inactive) | -0.0252 | 2.96 (inactive) | 0.812 (inactive) | 0.497 (inactive) | 0.672 (inactive) | -0.768 | -0.00496 (inactive) | -0.242 (inactive) | 0.128 |
| COc1ccc([C@H]2OC[C@@H]3C[C@H](Cc4ccccc4)C(=O)N32)cc1 | -0.446 (inactive) | 0.015 | 1.96 (inactive) | 0.92 (inactive) | -0.356 (inactive) | 0.284 (inactive) | -0.133 | 0.829 (inactive) | 0.284 (inactive) | 0.695 |
| CO[C@H]1O[C@H](CO)[C@@H](OC(=O)Nc2ccccc2)[C@H](OC(=O)c2cc3ccccc3[nH]2)[C@H]1OC(=O)c1cc2ccccc2[nH]1 | 0.541 (inactive) | 0.214 | 0.909 (inactive) | -0.795 (inactive) | 0.447 (inactive) | -0.758 (inactive) | 1.27 | -6.27 (inactive) | -0.405 (inactive) | -2.16 |
| CCOC(=O)[C@@H]1CCCCN1C(=O)C(=O)OC | -0.446 (inactive) | -0.0515 | -1.11 (inactive) | -0.164 (inactive) | -0.306 (inactive) | -0.262 (inactive) | -0.523 | 0.296 (inactive) | -0.28 (inactive) | 0.153 |
| CS(=O)(=O)CCOC(=O)C1=CC(CCCO)=CC(c2ccc(CN3CCCC3)cc2)N(Cc2sc3ccccc3c2Cl)C=C1C(=O)OCCS(C)(=O)=O (stereo not given) | -0.794 (inactive) | 0.85 | 3.35 (inactive) | 0.586 (inactive) | 0.51 (inactive) | 0.428 (inactive) | -0.261 | 0.44 (inactive) | -0.567 (inactive) | -0.719 |
| CCCC#C[Si](O[C@H](CC)c1cn([C@H](C)c2ccccc2)nn1)(C(C)C)C(C)C | 2.53 (inactive) | 0.28 | 1.01 (inactive) | 1.05 (inactive) | -0.302 (inactive) | 0.357 (inactive) | 0.364 | 0.177 (inactive) | 0.00728 (inactive) | 0.7 |
| COCCOC(=O)N1C(=O)[C@@]2(c3cc(C#CCCO)ccc31)[C@H](C(=O)Nc1nc3ccccc3s1)[C@H]1C(=O)O[C@H](c3ccccc3)[C@H](c3ccccc3)N1[C@@H]2c1ccc(O)cc1 | 0.0106 (inactive) | 0.126 | 1.41 (inactive) | 0.523 (inactive) | 1 (inactive) | 0.417 (inactive) | 0.0869 | 1.43 (inactive) | 0.0581 (inactive) | 0.329 |
| O=C1O[C@@H](c2ccccc2)[C@@H](c2ccccc2)N2[C@@H](c3ccc(OCCO)cc3)[C@]3(C(=O)Nc4ccc(C#CC5=CCCCC5)cc43)[C@@H](C(=O)NC[C@H](O)c3ccccc3)[C@H]12 | -0.836 (inactive) | 1.38 | 1.96 (inactive) | 0.982 (inactive) | -0.607 (inactive) | 0.381 (inactive) | -0.164 | 1.61 (inactive) | 0.433 (inactive) | 0.469 |
| [N-]=[N+]=Nc1ccccc1C[C@]1(C(=O)NCCN2CCOCC2)COC(c2ccc(OCCCO)cc2)=N1 | 1.87 (inactive) | 0.111 | 21.5 (active) | 4.14 (inactive) | 2.57 (inactive) | 0.913 (inactive) | 0.148 | 2.89 (inactive) | 1.12 (inactive) | -0.481 |
| [N-]=[N+]=NCc1ccccc1[C@H]1OC(c2ccc(OCCCO)cc2)=N[C@@]1(Cc1ccccc1N=[N+]=[N-])C(=O)NCC(O)CO (stereo not given in full) | -0.502 (inactive) | 0.54 | 27.6 (active) | 21 (active) | 1.37 (inactive) | 2.09 (inactive) | -0.48 | -3.08 (inactive) | -0.592 (inactive) | -1.71 |
| CC(CO)N1C(=O)[C@@H]2[C@H]3C(=O)OCC=C[C@H]3OC23C=CCN(Cn2nnc4ccccc42)C(=O)[C@@H]13 (stereo not given in full) | -0.597 (inactive) | -0.147 | 0.638 (inactive) | 0.359 (inactive) | 0.029 (inactive) | 0.0866 (inactive) | -0.0773 | 0.698 (inactive) | 0.672 (inactive) | 1.78 |
